About 83,000 compounds went through this panel and 20% of them were active in at least one assay; those are over-represented in the sample as a whole.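 In brief: 96-well plates, 48 h treatment, single concentration, percent growth endpoint.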 Values without a mark were called inactive. Activity calls are given as the source filed them.
Each compound was assayed on SK-MEL-28 melanoma (assay: NCI-60 one-dose screen, 48 h (100 = growth as untreated, 0 = no growth, -100 = all killed)). Details: 10 µM unless noted.
Method: Growth inhibition of the SK-MEL-28 human tumor cell line is measured as a screen for anti-cancer activity. Cells are grown in 96 well plates and exposed to the test compound for 48 hours. Compounds are tested at a single concentration, which is 10^-5 M for most compounds. The reported endpoint is percent growth (GI% or GIPRCNT), where numbers from 0 - 100% represent growth inhibition, and numbers from -100% - 0 represent cell death. For example, a value of 40 represents 60% growth inhibition. A value of 0 means no net growth occurred over the course of the experiment. A value of -40 indicates 40% of cells at the beginning of the experiment died by the end of the experiment. A value of -100 means all cells are dead at the end of the experiment.
NCI-60 Human Tumor Cell Lines Screen was performed using the standard one-dose NCI protocol, which is described in more detail at https://dtp.cancer.gov/discovery_development/nci-60/default.htm.
Compounds with GIPRCNT values below 10 were considered active. Activity score was based on GIPRCNT using the following formula: […]
Score is 0 for GIPRCNT values of 100 or above, 50 for GIPRCNT values of 0, and 100 for GIPRCNT values of -100.

| Structure (SMILES) | growth |
| --- | --- |
| COc1ccc2c(c1)c(-c1noc(C(=O)c3cn(C)c4ncc(Br)cc34)n1)cn2C | 71.1% |
| Cc1cccc(C[C@H](NC(=O)Nc2ccc(Cl)cc2F)C(=O)N[C@@H]2C(=O)N3C[C@H](O)C[C@H]3C(=O)N3CCCC[C@H]3C(=O)N[C@@H](C)C(=O)N3C[C@H](C)C[C@H]3C(=O)O[C@H]2C)c1 | 0.552% (active) |
| CC(C)OC(=O)Nc1cc(F)ccc1F | 102% |
| O=C(CCCSc1nc(-c2ccccc2)cc(-c2ccccc2)n1)NO | 26% |
| CC(C)c1ccc(C(=O)Nc2nc3ccc(O)cc3s2)cc1 | 26.5% |
| COc1ccc(-c2cc(-c3ccccc3)nc(NCCNc3ccnc4cc(Cl)ccc34)n2)cc1 | -92.8% (active) |
| Cc1ccc(-c2cc(O)c(-c3ccc(C)cc3C)cc2O)c(C)c1 | 85.2% |
| Cc1ccc2c(c1)C(C)Cc1c(Cl)ncnc1N2C (stereo not given) | 27.1% |
| C#CCC(C(=O)OCC)C(=O)OCC | 109% |
| O=C(CCN1CCCCC1)c1ccc2ccccc2c1 | 112% |
| Clc1ccc(/C=N/Nc2nc3ccccc3s2)c(Cl)c1 | 114% |
| CCc1ccc(C2=C/C(=C/c3ccccc3)C(=O)N2CCc2ccc(S(N)(=O)=O)cc2)cc1 | 105% |
| NC(=S)Cc1ccccc1 | 105% |
| Cc1ccc(-n2nc3n(/c2=N\C(=O)NS(=O)(=O)c2ccc(C)cc2)CCN3C2=NCCN2)cc1 | 101% |
| O=C1/C(=C\c2cccn2Cc2ccccc2)c2ccccc2N1c1c(Cl)cccc1Cl | 98.4% |
| C[C@@H]1C[C@H]2C(=O)O[C@@H](C)[C@H](NC(=O)[C@H](Cc3cc(F)cc(F)c3)NC(=O)Nc3ccc(Cl)cc3F)C(=O)N3C[C@H](O)C[C@H]3C(=O)N3CCN(C)C[C@H]3C(=O)N[C@@H](C)C(=O)N2C1 | 41.3% |
| Nc1cc(Cl)cc2cccnc12 | 113% |
| O=C(NCCO)c1cccnc1 | 106% |
| CC(C)=CCC[C@](C)(O)[C@H]1CC[C@]2(C)[C@@H]1CC[C@@H]1[C@@]3(C)CC[C@H](OC(=O)CCC(=O)O)C(C)(C)[C@@H]3CC[C@]12C | -46% [100 µM] (active) |
| CCOC(=O)c1nn(C2CCCCO2)c2ccc(NC(=O)CN3CCCC3)cc12 (stereo not given) | 105% |

| Structure (SMILES) | growth |
| --- | --- |
| Cc1ccc(-c2cc(-c3ccc(C)cc3)nc(N3CCN(CCNc4ccnc5cc(Cl)ccc45)CC3)n2)cc1 | 14.6% |
| Cc1cc(-c2ccc(N=Nc3c(S(=O)(=O)O)cc4cc(S(=O)(=O)O)cc(N)c4c3O)c(C)c2)ccc1N=Nc1cc(S(=O)(=O)O)c2ccccc2c1O | 107% |
| CCN=C1C=CC(=C(c2ccc(N(CC)CC)cc2)c2ccc(N(CC)CC)cc2)c2ccccc21 | -67.6% (active) |
| COc1cc2c(c(OC)c1OC)-c1cc(I)c(O)cc1[C@@H](NC(C)=O)CC2 | 76.7% |
| Cc1cc(NN=C(c2ccc(O)cc2)c2ccc(O)cc2)c([N+](=O)[O-])cc1[N+](=O)[O-] | 61.6% |
| COc1cc2c(c(OC)c1OC)-c1ccc(NNC(N)=S)c(=O)cc1[C@@H](NC(C)=O)CC2 | 62.8% |
| CC1(C)CC(=O)c2c(ccc(C(=O)C[C@@H](N)CO)c2N)O1 | 17% |
| O=C(Nc1cccc(C2=NCCN2)c1)c1cccc(C(=O)Nc2cccc(C3=NCCN3)c2)c1 | 102% |
| N#C/C(C(=O)c1ccccc1)=C1/C(=O)Nc2ccccc21 | 113% |
| CCOc1ccccc1/C=N\Nc1ccc(S(=O)(=O)c2ccc(N/N=C/c3ccccc3OCC)cc2)cc1 | 100% |
| CN(C)Cc1ccc[nH]1 | 107% |
| COc1ccc(OC)c([N+](=O)[O-])c1C(=O)CNC(C)=O | 114% |
| CCCc1cc2cc(-n3nc(C)c4c3CC(C)(C)CC4=O)cc(NC3CCSCC3)c2c(=O)[nH]1 | 68.6% |
| COc1ccc2[nH]c(C(=O)N3CCN(C(=O)OCc4ccc5c(Br)cc(Br)c(O)c5n4)CC3)cc2c1 | -98.1% (active) |
| COc1cc2c(O)n(CCCN3CCOCC3)c3c4cnc5cccc(c(=O)c3c2cc1OC)c54 | 66.2% |
| CSc1nc(N)c(N=Nc2ccc(S(=O)(=O)Nc3nnc(C)s3)cc2)c(=O)[nH]1 | 108% |
| CCNC(=O)N1CCc2c(Cl)c3c(c(OC)c2[C@@H]1[C@H]1OCc2c1ccc(OC)c2OC)OCCO3 | 54.3% |
| Cn1cc(-c2noc(-c3cn(C)c4ncc(F)cc34)n2)c2ccccc21 | 94.1% |
| O=C1/C(=C/c2ccc(OCc3ccccc3)cc2)Oc2cc(OCCN3CCCCC3)ccc21 | 78.4% |
| CNC(=O)c1cc(Oc2cccc3nc(NC(=O)Nc4cc(C(F)(F)F)cc(C(F)(F)F)c4)ccc23)ccn1 | 33.2% |

Reference: PubChem BioAssay (NCI)
